CCHF vOTU inh: CCHFV vOTU protease inhibitors, primary screen, biochemical, Pep-AMC substrate, fluorescence. inhibition, % at 11.5 µM. hit rate 0.55% among 370,000; in the data active = inhibition above about 30%; also: 0% = vehicle wells with enzyme and 100% = no enzyme wells
Y pestis TopoI: Yersinia pestis topoisomerase I inhibitors, primary screen, biochemical, cleavage product accumulation, plate reader, single point; DNA topoisomerase I (Yersinia pestis CO92); Y. pestis Topo-I cleavage product accumulation; activity, % at 10 µM; hit rate 0.064% among 360,000; AID 504884, 2011; in the data active = activity above about 50%, passing the limit was not always enough
PrPC TRFRET: inhibitors of human cell surface prion protein PrPC, primary screen, cell-based, TR-FRET; Major prion protein (Homo sapiens), P04156; TR-FRET read-out; inhibition, % at 13.8 µM; hit rate 0.43% among 370,000; AID 720596, 2013; in the data active = inhibition above about 24%; also: 0% = median of the test wells and 100% = reference compound wells
Vc quorum ag-1: inducers of Vibrio cholerae quorum light production without autoinducers, primary screen, BH1578 luxS cqsA deficient, single point. hit rate 0.16% among 350,000. V. cholerae BH1578 lux reporter, luminescence, 6 h. activation, % at 18.7 µM; in the data active = activation mostly above about 9.7%, no sharp cut-off
Vc quorum ag-2: V. cholerae lux activation without autoinducers – BH1578 luxS cqsA deficient, cherry-pick, plate reader, dose response; shares compounds with Vc quorum ag-1; V. cholerae BH1578 lux reporter, luminescence, 6 h; activation, % at 50 µM; 620 tested, under 10 active; call rule not given here
Numbers without * were called inactive; i = inactive; nt = not tested or not shown; + = active, no number. Sampled rows, rich in hits. Any-hit rate of the full collection: about 1.1%.

SMILES	CCHF vOTU inh	Y pestis TopoI	PrPC TRFRET	Vc quorum ag-1	Vc quorum ag-2
Cc1ccc(Cl)cc1N1CCN(C(=O)C2CCCN(S(=O)(=O)c3cnc[nH]3)C2)CC1 (stereo not drawn)	1	32	1	0	nt
CCOC(=O)c1c(NC(=O)COC(=O)Cc2c[nH]c3ccccc23)sc(C(=O)N(C)C)c1C	4	18	4	12	0
COc1cc(NC(C)CCCNC(C)C)c2ncccc2c1OC (stereo not drawn)	17	-18	-7	-1	nt
COc1ccccc1NC(=O)COC(=O)c1cn(C)c2ccccc12	13	23	10	+	268
N#CC1=C(N)Oc2cc(O)ccc2C1c1ccccc1 (stereo not drawn)	-2	-3	5	i	nt
CCOc1ccc2[nH]c(C(=O)N/N=C/c3ccc(OC)cc3)cc2c1	-4	-1	12	i	nt
O=c1oc2ccccc2c(N2CCCCC2)c1[N+](=O)[O-]	4	2	-2	-1	nt
C=CCNC(=O)c1c(Cl)nc(C)c([N+](=O)[O-])c1C	-18	-2	-6	1	nt
CC(=O)c1c(CC(=O)O)[nH]n(-c2nc3ccccc3s2)c1=O	-22	-2	-1	-3	nt
Cc1nnc2c3ccccc3c(-c3ccc(O)cc3)nn12	-1	4	1	84*	412
COc1ccc(NC(=O)CCS(=O)(=O)c2ccc3c(c2)CCCN3C(C)=O)cc1Cl	-2	2	7	17*	4
COC(=O)c1c(NC(=O)CN2C(=O)NC3(CCC(C)CC3)C2=O)sc2c1CCC2 (stereo not drawn)	-4	3	-3	-1	nt
CCCCn1c(NC(=O)c2ccccc2Cl)c(C#N)c2nc3ccccc3nc21	9	20	3	i	nt
COc1ccc(OC)c(S(=O)(=O)N(C)CC(=O)O)c1	-3	-1	-3	i	nt
Cc1ccc(S(=O)(=O)N(C)c2nonc2C)cc1	9	4	6	12	0
Cc1ccc(NC(=O)C2CC(=O)N/C(=N/N=C/c3ccco3)S2)cc1 (stereo not drawn)	0	4	-4	0	nt
Cc1ccc(N(C(C)C(=O)N2CCCCC2)S(C)(=O)=O)cc1C (stereo not drawn)	0	8	-1	25*	0
COc1cccc(CNC(=O)C2CSC3(C)CCC(=O)N23)c1 (stereo not drawn)	3	-2	4	14	0
Cc1nc2scc(C)n2c(=O)c1S(=O)(=O)Nc1ccc(N2CCOCC2)c(Cl)c1	0	-10	10	i	nt
COCCSc1ccccc1C(=O)Nc1nnc(COC)s1	1	5	-1	12	0
COc1ccc(OC)c(NC(=O)COC(=O)c2cc3c(s2)CCC3)c1	-3	18	8	22	2
CCOc1ccc(CCNC(=O)COC(=O)Cc2ccc(F)cc2)cc1OCC	13	18	-3	14	3
CCn1nnnc1SCC(=O)c1ccc2c(c1)OCCO2	8	-2	-2	+	i
Cc1nc2ncnn2c(C)c1Cc1c(Cl)cccc1Cl	-2	3	5	94*	18
Cc1ccc(NCc2ccccc2O)cc1	-5	9	1	1	nt
SMILES	CCHF vOTU inh	Y pestis TopoI	PrPC TRFRET	Vc quorum ag-1	Vc quorum ag-2
Nc1nnc(-c2ccco2)s1	3	-5	-5	2	nt
Nc1nc(N)nc(-c2ccc(Oc3ccccc3)cc2)n1	-16	8	2	i	nt
CCN(CCNC(=O)C1CCCN(S(=O)(=O)CC)C1)c1ccccc1 (stereo not drawn)	-3	9	-2	12	0
O=C(COC(=O)c1ccc(Cl)nc1)Nc1ccc2ccccc2c1	-9	0	6	14	0
CCc1nc2sc3c(=O)[nH]cnc3c2c2c1CSC(C)(C)C2	-11	2	9	i	nt
O=C(Nc1ccc(S(=O)(=O)Nc2ncccn2)cc1)C1CC(=O)N(c2ccccc2)C1 (stereo not drawn)	10	-10	5	14	3
Cc1cccc(C)c1-n1nnnc1SCSc1nnnn1-c1c(C)cccc1C	-1	-7	2	i	nt
CCc1cc(C(=O)c2ccccc2OC)c(N)s1	21	-6	-2	12	15
O=C(NCc1ccccc1)C1CCCN(S(=O)(=O)c2cccnc2)C1 (stereo not drawn)	12	-6	-4	25	0
CCn1c(SCC(=O)OC2CCCCC2)nnc1-c1ccncc1	6	10	-2	17*	0
Cc1cnc(C(=O)OCC(=O)NC(=O)NC(C)C)cn1	-3	-5	-4	33*	0
COc1ccc(CNS(=O)(=O)CCNCc2ccccc2OC)cc1	-2	12	7	0	nt
CCOc1ccc(C(=O)OCC(=O)N2CCCC2)cc1	12	3	-1	25*	8
CCCS(=O)(=O)N1CCCC(C(=O)NCc2cccnc2)C1 (stereo not drawn)	0	8	2	nt	nt
Cc1ccc(N2C(=O)NC(NC(=O)c3ccc(Cl)cc3)(C(F)(F)F)C2=O)cc1 (stereo not drawn)	11	5	3	2	nt
CCOCCCNC(=O)C(NC(=O)CNC(=O)c1ccccc1)c1ccccc1 (stereo not drawn)	-1	2	3	28*	0
CC(C)OC(=O)CC(=O)CSc1nc2c(c(-c3cccs3)c1C#N)CCC2	12	27	-1	-6	nt
COc1ccc(CNC(=O)/C=C/c2ccc(OCCCF)cc2)cc1	14	23	6	i	nt
COc1ccc(OCC(=O)N2CCN(C(=O)COc3ccc(Br)cc3)CC2)cc1	1	4	1	nt	nt
O=c1c2cc(N3CCOCC3)ccc2[nH]c(=S)n1CC1CCCO1 (stereo not drawn)	1	9	-1	12	0
COc1ccc(C(=O)NC2CCSC2=O)cc1 (stereo not drawn)	2	-4	-5	14	0
COc1cccc(CNC(=O)COC(=O)CN(C)S(=O)(=O)c2ccc(NC(C)=O)cc2)c1	-6	11	0	12	0
COc1ccc(/C=C/C(=O)Nc2ccccc2C(F)(F)F)cc1	-10	-8	-6	0	nt
Cc1ccc(OCC(=O)NC(=S)Nc2cccc(NC(=O)c3ccccc3)c2)cc1	1	26	-3	0	nt
O=C(c1cc2ccccc2cc1O)N1CCN(c2ccccc2O)CC1	-1	-8	4	12	0
CCn1nnnc1SCC(=O)Nc1ccc2c(c1)OCCO2	-1	3	6	0	nt
O=C(C[C@H]1C/C=C\CC[C@H](Cc2ccc(F)cc2)C(=O)O[C@@H](c2ccccc2)CNC1=O)N[C@H](CO)Cc1ccccc1	0	46	-3	i	nt
O=C(Nc1cccc(-c2ccc(N3CCOCC3)nn2)c1)c1ccccc1Cl	5	10	-2	14	1

Screens (PubChem)
